{"source": "paper PMC12723454", "binders": {"B1": {"name": "HHH_b1_08438_000000177_dldesign_0_cycle1_af2pred_0001 (protein)", "chain": "GGSGGSAEEEVEKLIEEAKNNPDKEKAEELLSRALKLADAAGNVDLRSKTMNALFDVLGGSGGSG"}, "B2": {"name": "HHH_b1_01197_000000280_dldesign_0_cycle1_af2pred_0001 (protein)", "chain": "GGSGGSGKSSEIDKLLNEVLKLGKEEEYLKIMSLKMDYLETGDEEIFKEAKELAKKVIGGSGGSG"}, "B3": {"name": "HHH_b2_07220_000000120_dldesign_0_cycle1_af2pred_0001 (protein)", "chain": "SGGSEESKKLVEETIKKAKKLVEEGNPLEAKILLRKTLLDLSELGDDEGFSKLSKFLDEIEGGSG"}, "B4": {"name": "HHH_b1_00135_000000286_dldesign_0_cycle1_af2pred_0001 (protein)", "chain": "SGGSLAVETAKEYLEMVKSYAEEGDKEEAQFFADIIKLLAESENNPELKKIYEEAKKIVEEGGSG"}, "B5": {"name": "HHH_b1_08653_000000138_dldesign_0_cycle1_af2pred_0001 (protein)", "chain": "GSGGSGASLAAEDILRAMRQFARAGKPEAVRDLAKKGIKIMTEAGRPDEAKRIEEELARLGGSGG"}, "B6": {"name": "HHH_b1_02099_000000008_dldesign_0_cycle1_af2pred_0001 (protein)", "chain": "SGGSMEELDECARLLNELAHAIEEGNKEKFEELYKKARELIEKLGDEALLKALDELEEAFYGGSG"}, "B7": {"name": "ac710d00df0a15e663fb636f306744b3_0001_1_000000013_dldesign_0_cycle1_af2pred_0001 (protein)", "chain": "GIRERAREMAKKHGVSDEELQPVIDLVEKMRAEGKSIEEIARELGEKLAETGNKAYACVLEALAE"}}, "note": "Only a sample is shown. The hit rate among all sequences tested is not known here.", "data": [{"target": "Flpp3", "assay": "yeast display titration", "values": [{"binder": "B1", "apparent Kd": "> 11.6 µM (inactive)"}, {"binder": "B2", "apparent Kd": "> 5.39 µM (inactive)"}, {"binder": "B3", "apparent Kd": "> 4.46 µM (inactive)"}, {"binder": "B4", "apparent Kd": "> 7.9 µM (inactive)"}, {"binder": "B5", "apparent Kd": "> 134 µM (inactive)"}, {"binder": "B6", "apparent Kd": "> 0.105 µM (inactive)"}, {"binder": "B7", "apparent Kd": "> 0.105 µM (inactive)"}]}]}
